# Screening results (PubChem)
# KB-3-1 cytotox – qHTS assay for MDR1-selective chemotherapeutics: Primary screen using the parental adenocarcinoma cell KB-3-1 | KB-3-1 viability, CellTiter-Glo ATP luminescence, 72 h | Potency, µM (titrated, usually from 46.1 µM), usual class: cytotoxic | hit rate 1.4% among 400,000; also: % is scaled to controls: 0 for no effect and ±100 for the full control effect; nearly all actives have a fitted effect of over 60% in size
#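 Parental KB-3-1 adenocarcinoma cells in phenol-red-free DMEM with 10% FBS were pin-treated with compounds at several concentrations, incubated 72 h at 37 °C, and viability read by CellTiter-Glo luminescence; concentration-effect curves were fitted after normalization.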
# SW480 rerep – A quantitative high throughput screen for small molecules that induce DNA re-replication in SW480 colon adenocarcinoma cells; SW480 DNA re-replication, Hoechst DNA content imaging, 48 h; Potency, µM (doses to about 46.1 µM), for inactives: at the top dose re-replication activation, actives largely listed as activators; hit rate 1.8% among 340,000; AID 624297, 2012; also: % of control where 0% means no effect; nearly all actives have a fitted effect of over 55% in size
#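 Image-based DNA-content assay: after two days of treatment, nuclei were labelled with the DNA dye Hoechst and imaged, and hits were compounds raising the count of nuclei showing high fluorescence intensity.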
# MCF10A rerep – A quantitative high throughput screen for small molecules that induce DNA re-replication in MCF 10a normal breast cells; MCF 10A DNA re-replication, Hoechst nuclear intensity, 48 h; Potency, µM (highest dose often 46.1 µM), without a hit: at the top dose activity, positive = re-replication, actives largely listed as activators; hit rate 2.9% among 350,000; AID 624296, 2012; also: % of control where 0% means no effect; nearly all actives have a fitted effect of over 50% in size
# HT1080-NT tox – qHTS for induction of synthetic lethality in tumor cells producing 2HG: qHTS for the HT-1080-NT fibrosarcoma cell line; hit rate 1.6% among 360,000; HT-1080-NT fibrosarcoma viability, CellTiter-Glo ATP luminescence, 48 h; Potency, µM (series often up to 46.1 µM), without a hit: at the top dose activity, negative = less viability, hits mostly cytotoxic; AID 686970, 2013;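 also: NT is the 2HG producing partner of a matched IDH1 knockdown line; 0% = DMSO-treated cells and -100% = media-only wells without cells; nearly all actives have a fitted effect of over 55% in size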
#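 Compounds were tested in concentration-response format on HT-1080-NT cells for 48 hours at 37 degrees C. Cell viability came from CellTiter-Glo luminescence; curves were classified by r2, response magnitude and activity.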
# KB-V1 MDR tox – qHTS assay for MDR1-selective chemotherapeutics: Primary screen using the drug-selected MDR subline cells KB-V1 | KB-V1 MDR cells viability, CellTiter-Glo, 72 h | Potency, µM (doses to about 46.1 µM), actives largely listed as cytotoxic | hit rate 3.4% among 400,000; also: % is scaled to controls: 0 for no effect and ±100 for the full control effect; nearly all actives have a fitted effect of over 60% in size
#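 Cells of the MDR subline KB-V1 are plated, dosed with compound at multiple concentrations, and incubated 72 h at 37 degrees C; CellTiter-Glo is then added and luminescence read after 10 min.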
# HT1080 IDH1KD tx – qHTS for induction of synthetic lethality in tumor cells producing 2HG: qHTS for the HT-1080-IDH1KD cell line; HT-1080 IDH1 knockdown viability, ATP luminescence, 48 h; Potency, µM (doses to about 46.1 µM), for the others: at the highest dose activity, negative = toxicity, actives largely listed as cytotoxic; hit rate 2% among 360,000; AID 686971, 2013;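 also: 0% = DMSO wells and -100% = cell-free medium wells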
#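 Cytotoxicity counter-line: IDH1KD HT-1080, 48 h, CellTiter-Glo. Curves classed by r2, magnitude and activity.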
# * marks the source's active call; other numbers are inactive results; i = inactive; ? = inconclusive; nt = no result given. Compounds with a hit are over-represented: about 8% of the library has one in this group of screens. Calls follow the shape of the dose curve; as a rule, active = well fitted curve in the direction sought with a large enough effect; inconclusive = small, poorly fitted or top-dose-only effect, or another doubt; inactive = no such curve, though single readings can be large; an effect the other way counts as inactive or inconclusive. Potency is read from the fitted curve at half-maximal effect.
SMILES,KB-3-1 cytotox,SW480 rerep,MCF10A rerep,HT1080-NT tox,KB-V1 MDR tox,HT1080 IDH1KD tx
COCc1[nH]nc2c1C(c1ccnc3ccccc13)C(C#N)=C(N)O2 (configuration not stated),i,16µM*,?,-3%,i,8%
O=C(CCN1C(=O)c2ccccc2C1=O)c1cnc[nH]1,i,nt,nt,-1%,i,?
O=C(Nc1ccc(F)cc1)c1cnc(-c2ccccc2)nc1-c1ccccc1,i,?,14%,?,?,?
Cc1nn(C)c(C)c1CN(Cc1nc(-c2cc(F)ccc2F)oc1C)C1CC1,i,1%,4%,-16%,16µM*,?
COc1ccccc1NS(=O)(=O)c1ccc(NN=C2CCCC2)c([N+](=O)[O-])c1,i,-1%,11%,5%,2.9µM*,-17%
COc1ccc(-c2c(C#N)c(N)nc3sc(C(=O)c4ccccc4)c(N)c23)cc1,i,-3%,?,1%,4.1µM*,14%
Cc1ccc(N(C)S(=O)(=O)c2cc(-c3cnc(C4CC4)o3)ccc2C)cc1,?,28%,23µM*,3%,i,-4%
O=C(CCN1CCN(C(=O)c2ccccc2)CC1)c1ccc(Br)cc1,i,?,16µM*,?,?,-26%
Cc1nnsc1SCCNC(=O)Nc1ccc(Cl)cc1,i,-163%,8%,21%,?,3%
CC1(C)C(=O)Nc2ccccc2N1C(=O)CSc1ncccn1,i,1%,-1%,15%,i,8%
O=C(Nc1ccc(Br)cc1)c1cccnc1N1CCOCC1,i,3%,-2%,0%,?,7%
O=C(NNC(=O)c1ccccc1O)c1ccc(-c2ccc([N+](=O)[O-])cc2)o1,?,5%,?,-17%,i,?
Cc1ccc(CSc2nc3ccncc3n2Cc2nc(-c3ccc(Cl)cc3)oc2C)cc1,i,nt,nt,nt,i,nt
O=C1c2ccc3c4c(ccc(c24)C(=O)N1CCCCO)C(=O)N(CCCCO)C3=O,3.7µM*,?,?,23µM*,?,12µM*
C[C@@H](NCCCc1cccc(C(F)(F)F)c1)c1cccc2ccccc12,?,?,21µM*,nt,?,nt
CC(C)(C)C(=O)NC(=S)NNC(=O)c1ccncc1,i,?,4%,-21%,i,-26%
CCOC(=O)C1=CN(CC2CCCO2)C=C(C(=O)OCC)C1c1ccccc1C(F)(F)F (configuration not stated),i,15µM*,13µM*,?,i,14%
CNC(=O)Nc1cc(C)nn1C,i,23µM*,-5%,1%,i,8%
C[C@H](NS(=O)(=O)c1ccc2c(c1)OCCCO2)C(=O)N1CCN(c2ccc(F)cc2)CC1,i,-14%,-4%,-2%,i,2%
CC1C=CC=CC=CC=CC=CC=CC=CC(OC2OC(C)C(O)C(N)C2O)CC2OC(O)(CC(O)CC(O)C(O)CCC(O)CC(O)CC(=O)OC(C)C(C)C1O)CC(O)C2C(=O)O (configuration not stated),4.1µM*,6.5µM*,3.3µM*,4.6µM*,?,9.2µM*
CN(C)CCCNc1ccc(-c2cc(Nc3cccc(Cl)c3)ncn2)cn1,i,?,21µM*,-14%,i,-4%
O=c1[nH]c(=S)c2n[nH]nc2[nH]1,i,nt,nt,nt,?,nt
